{"source": "PubChem BioAssay (Tox21)", "key": {"[1]": {"assay": "qHTS assay to identify small molecule antagonists of the estrogen related receptor (ERR) signaling pathway from Tox21 library - cell viability counter screen (AID 1224834); note: nearly all actives have a fitted effect of over 30% in size; note: potency is the fitted concentration of half-maximal effect", "how_it_was_run": "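ERR reporter cells, 2,000 per well, rested 6 h, then exposed to compound in DMSO for 17.5 hours at 37 C. Viability read as fluorescence after 30 min with CellTiter-Fluor.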"}, "[2]": {"target": "Luciferin 4-monooxygenase (Photinus pyralis) (UniProt P08659)", "sequence (P08659 whole entry, looked up)": "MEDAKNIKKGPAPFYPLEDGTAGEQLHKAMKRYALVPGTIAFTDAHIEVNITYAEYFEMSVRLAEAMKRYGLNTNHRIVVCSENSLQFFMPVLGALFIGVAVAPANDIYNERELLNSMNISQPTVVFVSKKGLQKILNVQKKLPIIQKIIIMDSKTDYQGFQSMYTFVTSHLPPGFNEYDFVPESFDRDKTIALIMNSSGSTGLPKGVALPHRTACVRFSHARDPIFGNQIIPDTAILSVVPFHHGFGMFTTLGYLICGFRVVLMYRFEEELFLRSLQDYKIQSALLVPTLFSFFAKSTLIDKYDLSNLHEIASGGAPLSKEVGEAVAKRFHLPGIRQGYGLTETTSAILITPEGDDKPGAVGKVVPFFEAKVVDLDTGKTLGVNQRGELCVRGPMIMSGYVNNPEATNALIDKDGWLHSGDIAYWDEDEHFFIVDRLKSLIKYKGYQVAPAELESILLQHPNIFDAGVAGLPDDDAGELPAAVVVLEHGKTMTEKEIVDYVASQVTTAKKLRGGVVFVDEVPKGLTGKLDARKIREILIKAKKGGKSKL", "assay": "qHTS assay to identify small molecule inhibitors of firefly luciferase (AID 1224835); note: nearly all actives have a fitted effect of over 25% in size; note: potency is the fitted concentration of half-maximal effect", "how_it_was_run": "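Quantitative HTS format; KM concentrations of both substrates. Purified P. pyralis FLuc activity quantified from luminescence images.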"}, "[3]": {"assay": "qHTS assay to identify small molecule agonists of the constitutive androstane receptor (CAR) signaling pathway - cell viability counter screen (AID 1224836); note: nearly all actives have a fitted effect of over 45% in size", "how_it_was_run": "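Multiplexed viability check: HepG2-CYP2B6-hCAR cells, 15-point compound dosing, 0.75 uM PK11195 final, 23 h at 37 C, CellTiter-Fluor fluorescence.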"}, "[4]": {"assay": "qHTS assay to identify small molecule antagonists of the constitutive androstane receptor (CAR) signaling pathway - cell viability counter screen (AID 1224837); note: nearly all actives have a fitted effect of over 45% in size", "how_it_was_run": "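HepG2 cells stably carrying hCAR and CYP2B6-2.2kb reporter, stimulated with 50 nM CITCO and compounds at 15 concentrations for 23 h at 37 C. Viability measured by CellTiter-Fluor fluorescence.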"}, "[5]": {"target": "Nuclear receptor subfamily 1 group I member 3 (Homo sapiens) (UniProt Q14994)", "sequence (Q14994 whole entry, looked up)": "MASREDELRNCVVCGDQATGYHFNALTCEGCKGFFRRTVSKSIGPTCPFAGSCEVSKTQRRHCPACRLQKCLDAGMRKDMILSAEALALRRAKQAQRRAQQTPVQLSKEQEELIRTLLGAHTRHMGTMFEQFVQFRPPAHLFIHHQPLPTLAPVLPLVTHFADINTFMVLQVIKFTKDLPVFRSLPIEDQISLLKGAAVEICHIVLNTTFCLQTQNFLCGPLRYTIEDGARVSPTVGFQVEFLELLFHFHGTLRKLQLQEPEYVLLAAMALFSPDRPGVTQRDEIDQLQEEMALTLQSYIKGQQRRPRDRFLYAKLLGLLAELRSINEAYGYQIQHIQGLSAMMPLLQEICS", "assay": "qHTS assay to identify small molecule antagonists of the constitutive androstane receptor (CAR) signaling pathway (AID 1224838); note: nearly all actives have a fitted effect of over 40% in size", "how_it_was_run": "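HepG2 cells stably carrying hCAR and a CYP2B6-2.2kb luciferase reporter, seeded 4 hrs before compound (15 concentrations). Stimulated with 50 nM CITCO for 24 hr at 37 C. ONE-Glo luminescence read after 30 min at room temperature.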"}, "[6]": {"target": "Nuclear receptor subfamily 1 group I member 3 (Homo sapiens) (UniProt Q14994)", "assay": "qHTS assay to identify small molecule agonists of the constitutive androstane receptor (CAR) signaling pathway (AID 1224839); note: nearly all actives have a fitted effect of over 15% in size; note: potency is the fitted concentration of half-maximal effect", "how_it_was_run": "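Using human hepatoma HepG2 cells engineered with hCAR and a CYP2B6-2.2kb reporter, 15-concentration compound series were incubated 24 h alongside PK11195 at 0.75 uM final, with luminescence quantified afterwards.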"}, "[7]": {"assay": "qHTS assay to identify small molecule antagonists of the estrogen related receptor signaling pathway with the pleiotropic PPARgamma coactivator (PGC) from Tox21 10K library - cell viability counter screen (AID 1224840; active = well fitted cell-killing curve with a large enough effect in the repeat runs, not every such curve was filed as active; note: nearly all actives have a fitted effect of over 40% in size)", "how_it_was_run": "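PGC/ERR cells (2,000/well) plated 6 h, then compound-treated for 17.5 h at 37 C. Viability measured by CellTiter-Fluor fluorescence after 30 min at 37 C, multiplexed with the pathway assay.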"}, "[8]": {"assay": "qHTS assay to identify small molecule antagonists of the estrogen related receptor signaling pathway with the pleiotropic PPARgamma coactivator (PGC) from Tox21 10K library (AID 1224841; call rule not given here; note: actives are mostly falling curves and most rising ones were filed inactive; nearly all actives have a fitted effect of over 50% in size)", "how_it_was_run": "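PGC/ERR cell line, 2,000 cells/well, pre-incubated 6 hours at 37 C, then exposed to compounds for 18 hours at 37 C; luciferase read with One-Glo luminescence after 30 min at room temperature.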"}, "[9]": {"assay": "qHTS assay to identify small molecule agonists of the estrogen related receptor signaling pathway with the pleiotropic PPARgamma coactivator (PGC) from Tox21 10K library (AID 1224842); note: nearly all actives have a fitted effect of over 15% in size", "how_it_was_run": "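PGC/ERR reporter cells (NTP line) were seeded 2,000 per well, rested 6 h at 37 C/5% CO2, then pin-dosed with compounds in DMSO for 18 h at 37 C; luciferase read by One-Glo luminescence after 30 min at room temperature.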"}, "[10]": {"target": "Thyrotropin receptor (Homo sapiens) (UniProt P16473)", "sequence (P16473 whole entry, looked up)": "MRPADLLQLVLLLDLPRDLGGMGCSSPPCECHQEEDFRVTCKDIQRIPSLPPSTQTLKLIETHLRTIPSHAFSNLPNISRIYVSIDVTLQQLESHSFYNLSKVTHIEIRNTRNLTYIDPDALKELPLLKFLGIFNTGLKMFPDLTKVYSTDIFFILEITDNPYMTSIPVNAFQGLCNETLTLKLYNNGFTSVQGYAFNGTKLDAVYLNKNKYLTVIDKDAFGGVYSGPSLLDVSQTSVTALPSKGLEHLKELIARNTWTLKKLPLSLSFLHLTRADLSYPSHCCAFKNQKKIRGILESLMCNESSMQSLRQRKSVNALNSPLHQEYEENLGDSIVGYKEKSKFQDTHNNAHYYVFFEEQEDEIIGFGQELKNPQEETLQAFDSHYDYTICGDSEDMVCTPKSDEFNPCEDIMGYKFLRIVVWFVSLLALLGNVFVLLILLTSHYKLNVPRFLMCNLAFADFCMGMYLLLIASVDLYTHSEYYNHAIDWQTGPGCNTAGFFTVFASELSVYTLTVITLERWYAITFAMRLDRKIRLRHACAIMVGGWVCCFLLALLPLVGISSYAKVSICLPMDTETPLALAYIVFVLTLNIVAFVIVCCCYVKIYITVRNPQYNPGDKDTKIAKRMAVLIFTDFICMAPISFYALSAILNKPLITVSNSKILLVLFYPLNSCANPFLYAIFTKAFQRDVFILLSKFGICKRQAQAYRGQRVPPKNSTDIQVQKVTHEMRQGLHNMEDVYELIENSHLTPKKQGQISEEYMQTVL", "assay": "qHTS assay to identify small molecule agonists of the thyroid stimulating hormone receptor (TSHR) signaling pathway (AID 1224843; calls by dose curve; note: nearly all actives have a fitted effect of over 45% in size)", "how_it_was_run": "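Cell line HEK293 with TSHR; density 800/well. Exposure 30 min RT. Readout HTRF cAMP (cAMP-d2/anti-cAMP-cryptate), 1 h RT before reading.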"}, "[11]": {"assay": "qHTS assay to identify small molecule agonists of the hypoxia (HIF-1) signaling pathway - cell viability counter screen (AID 1224844; calls by dose curve; note: nearly all actives have a fitted effect of over 50% in size)", "how_it_was_run": "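HRE-bla ME-180 cells, 2,000/well in 0.5% dialyzed FBS medium, treated 17 h at 37C with compounds. Viability read in the same wells as the bla reporter, by CellTiter-Glo luminescence after 30 min at room temperature.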"}, "[12]": {"assay": "qHTS assay to identify small molecule agonists of H2AX (AID 1224845; active = well fitted activation curve with a large enough effect in the signal ratio in the repeat runs, not every such curve was filed as active; the % refers to the signal ratio)", "how_it_was_run": "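Wild-type CHO-K1 cells plated overnight, then exposed 3 hr at 37C to compounds at 15 concentrations (0.76% DMSO). Lysed, then HTRF anti-pH2AX(S139)-cryptate/anti-H2AX-d2 detection after 24 hr at room temperature; emissions 665 and 620 nm.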"}, "[13]": {"assay": "qHTS assay to identify small molecule agonists of the hypoxia (HIF-1) signaling pathway (AID 1224846; active = well fitted activation curve with a large enough effect in the signal ratio in the repeat runs, not every such curve was filed as active; the % refers to the signal ratio)", "how_it_was_run": "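HRE-bla ME-180 beta-lactamase reporter cells in medium with 0.5% dialyzed FBS, pre-incubated 5 h then exposed to compounds 17 h at 37C, 5% CO2; reporter induction read with CCF4-AM FRET substrate.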"}, "[14]": {"assay": "qHTS assay to identify small molecule agonists of H2AX - cell viability counter screen (AID 1224847; calls by dose curve; note: nearly all actives have a fitted effect of over 30% in size; note: potency is the fitted concentration of half-maximal effect)", "how_it_was_run": "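After overnight plating of 1000 CHO-K1 cells per well, a 15-concentration compound series was applied for 3 hr at 37C. Luminescence from CellTiter-Glo, read following 30 min at room temperature, reflected cell viability.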"}, "[15]": {"assay": "qHTS assay to identify small molecule antagonists of the estrogen related receptor (ERR) signaling pathway from Tox21 library (AID 1224848); note: nearly all actives have a fitted effect of over 50% in size; note: potency is the fitted concentration of half-maximal effect", "how_it_was_run": "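Screening used an ERR reporter line supplied by NTP, exposed for 18 h at 37 C to library compounds delivered in DMSO. Signal was luciferase luminescence developed with ONE-Glo at room temperature for 30 min.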"}, "[16]": {"assay": "qHTS assay to identify small molecule agonists of the estrogen related receptor (ERR) signaling pathway from Tox21 library (AID 1224849; calls by dose curve; note: nearly all actives have a fitted effect of over 15% in size)", "conditions": "ERR reporter cell line, ONE-Glo luciferase, 18 h", "how_it_was_run": "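ERR reporter cells (NTP line) pre-incubated 6 hours at 37 C, then exposed to compounds for 18 hours at 37 C. ONE-Glo luciferase luminescence was read after 30 minutes at room temperature.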"}, "[17]": {"assay": "qHTS RealTime-Glo MT Cell Viability Assay in HepG2 cells - 24 hour (AID 1224867); note: nearly all actives have a fitted effect of over 50% in size", "how_it_was_run": "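HepG2 suspension premixed with RealTime-Glo reagents is plated at 600 cells per well and left 5 h at 37 C/5% CO2. Compounds in DMSO then go in, and bioluminescence reflecting viable cell number is recorded over 40 h.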"}, "[18]": {"assay": "qHTS RealTime-Glo MT Cell Viability Assay in HEK293 cells - 32 hour (AID 1224868)", "how_it_was_run": "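Reads taken at 0, 8, 16, 24, 32 and 40 h from the same wells. HEK293 cells (600/well) carried RealTime-Glo reagents from seeding, with compound added after a 5 h settle at 37 C.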"}, "[19]": {"assay": "A CellTox Green Cytotoxicity Assay to monitor cytotoxicity in HEK293 cells - 0 hour (AID 1224869); note: nearly all actives have a fitted effect of over 50% in size", "how_it_was_run": "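HEK293 cells, 600/well, were preincubated 5 hours and then exposed to compounds at 37 C for up to 40 hours. A cell-impermeant cyanine dye staining dead-cell DNA was read by fluorescence at 0, 8, 16, 24, 32 and 40 h time points.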"}, "[20]": {"assay": "qHTS assay to identify small molecule agonists of the estrogen related receptor signaling pathway with the pleiotropic PPARgamma coactivator (PGC) (AID 1224823)", "how_it_was_run": "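Steps: plate PGC/ERR cells at 2,000 cells/well; incubate 6 h, 37 C/5% CO2; pin-transfer compounds (DMSO); incubate 18 h, 37 C; add One-Glo; 30 min RT; read luminescence.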"}}, "note": "Values joined by “and” are separate entries in the source; they are usually repeats but may differ in a detail not shown here. Equal values may be shown once. Records with an inconclusive call do not appear. A call without a number means that no potency is given here. Where a structure was tested more than once in an assay, its records may differ in their call. Active and inactive are the calls of the source. Unless noted, calls come from the whole dose curve; as a rule, active = well fitted curve in the direction sought with a large enough effect in the repeat runs; inconclusive = weak or mixed curves; inactive = no such curve, though single readings can be large; an effect the other way counts as inactive or inconclusive."}
{"smiles": "CCCCC(CC)COC(=O)/C=C\\C(=O)OCC(CC)CCCC", "note": "(centres undefined)", "values": [{"measurement": "Potency", "setting": "[1]", "value": "inactive"}, {"measurement": "Potency", "setting": "[2]", "value": "inactive"}, {"measurement": "Potency", "setting": "[3]", "value": "inactive"}, {"measurement": "Potency", "setting": "[4]", "value": "inactive"}, {"measurement": "Potency", "setting": "[5]", "value": "inactive"}, {"measurement": "Potency", "setting": "[6]", "value": "61.1 µM (active)"}, {"measurement": "Potency", "setting": "[7]", "value": "inactive"}, {"measurement": "Potency", "setting": "[8]", "value": "inactive"}, {"measurement": "Potency", "setting": "[9]", "value": "inactive"}, {"measurement": "Potency", "setting": "[10]", "value": "inactive"}, {"measurement": "Potency", "setting": "[11]", "value": "inactive"}, {"measurement": "Potency", "setting": "[12]", "value": "inactive"}, {"measurement": "outcome", "setting": "[13]", "value": "inactive"}, {"measurement": "Potency", "setting": "[14]", "value": "inactive"}, {"measurement": "Potency", "setting": "[15]", "value": "inactive"}, {"measurement": "activity change, positive = activation", "setting": "[16]; at 92.4 µM (top of the series)", "value": "-6.56% (inactive) and 3.66% (inactive)"}, {"measurement": "Potency", "setting": "[17]", "value": "inactive"}, {"measurement": "Potency", "setting": "[18]", "value": "inactive"}, {"measurement": "Potency", "setting": "[19]", "value": "inactive"}]}
{"smiles": "Cc1cc(O)c2c(c1)C(=O)c1cc(O)cc(O)c1C2=O", "values": [{"measurement": "Potency", "setting": "[20]", "value": "inactive"}, {"measurement": "Potency", "setting": "[1]", "value": "27.3 µM (active)"}, {"measurement": "Potency", "setting": "[4]", "value": "inactive"}, {"measurement": "Potency", "setting": "[5]", "value": "inactive"}, {"measurement": "Potency", "setting": "[6]", "value": "48.6 µM (active)"}, {"measurement": "Potency", "setting": "[7]", "value": "inactive"}, {"measurement": "Potency", "setting": "[8]", "value": "inactive"}, {"measurement": "Potency", "setting": "[9]", "value": "inactive"}, {"measurement": "Potency", "setting": "[10]", "value": "inactive"}, {"measurement": "Potency", "setting": "[11]", "value": "inactive"}, {"measurement": "outcome", "setting": "[13]", "value": "inactive"}, {"measurement": "Potency", "setting": "[14]", "value": "55.4 µM (active) and 80 µM (active)"}, {"measurement": "Potency", "setting": "[15]", "value": "inactive and 54.5 µM (active)"}, {"measurement": "activity change, positive = activation", "setting": "[16]; at 42.5 µM (top of the series)", "value": "-4% (inactive)"}, {"measurement": "activity change, positive = activation", "setting": "[16]; at 92.4 µM (top of the series)", "value": "-40.4% (inactive)"}, {"measurement": "Potency", "setting": "[17]", "value": "inactive"}]}
{"smiles": "CN(CCOc1ccc(CC2SC(=O)NC2=O)cc1)c1ccccn1", "note": "(centres undefined)", "values": [{"measurement": "Potency", "setting": "[1]", "value": "inactive"}, {"measurement": "Potency", "setting": "[2]", "value": "70.6 µM (active) and inactive"}, {"measurement": "Potency", "setting": "[3]", "value": "inactive"}, {"measurement": "Potency", "setting": "[4]", "value": "inactive"}, {"measurement": "Potency", "setting": "[5]", "value": "inactive"}, {"measurement": "Potency", "setting": "[6]", "value": "inactive"}, {"measurement": "Potency", "setting": "[7]", "value": "inactive"}, {"measurement": "Potency", "setting": "[10]", "value": "inactive"}, {"measurement": "Potency", "setting": "[11]", "value": "inactive"}, {"measurement": "Potency", "setting": "[12]", "value": "inactive"}, {"measurement": "outcome", "setting": "[13]", "value": "inactive"}, {"measurement": "Potency", "setting": "[14]", "value": "inactive"}, {"measurement": "Potency", "setting": "[18]", "value": "inactive"}, {"measurement": "Potency", "setting": "[19]", "value": "inactive"}]}
